In experiment [1] the test system is Vero E6 infected with SARS-CoV-2. As to the kind of experiment: morphology score (similarity to uninfected cells); higher = more like uninfected cells. As to conditions: 24 h.
Experiment [2] shares this test system. As to the kind of experiment: SARS-CoV-2 infection rate relative to infected DMSO; higher = more infection, active = 60 or less. As to conditions: 24 h.

These results are taken from the supplement of paper PMC13380429.

`Cc1ccc(C)c(Oc2ccncc2C(=O)N2CCN(C3CC3)c3ccccc32)c1` (10 µM): the morphology score in experiment [1] came out at 0.133. Further, the SARS-CoV-2 infection rate in experiment [2] is 108% (inactive).

Compound `CCC1=C[C@@H]2CN3CCc4c([nH]c5ccccc45)[C@@](C(=O)OC)(C2)[C@@H]13` [catharanthine] (10 µM) had a morphology score in experiment [1] of 0.119. The SARS-CoV-2 infection rate in experiment [2] was 110% (inactive).

For the compound `O=C1C=CC[C@@H]2[C@H]3CCCN4CCC[C@@H](CN12)[C@@H]34` [sophocarpine] (10 µM), in experiment [1], the morphology score was -0.0321. Moreover, in experiment [2], the SARS-CoV-2 infection rate was 112% (inactive).

With `CC(=O)[C@H]1CC[C@H]2[C@@H]3CC=C4C[C@@H](OC(=O)CCC(=O)O)CC[C@]4(C)[C@H]3CC[C@]12C` [pregnenolone-succinate] (10 µM), the morphology score in experiment [1] was -0.0431. In experiment [2], the SARS-CoV-2 infection rate was 104% (inactive).

With `CC(=O)OCC(=O)[C@H]1CC[C@H]2[C@@H]3CC[C@H]4C[C@H](O)CC[C@]4(C)[C@H]3C(=O)C[C@]12C` [alfadolone-acetate] (10 µM), in experiment [1], the morphology score is -0.231. Besides, the SARS-CoV-2 infection rate in experiment [2] is 116% (inactive).

In the case of `Cc1cc(NC(=O)C(c2ccccc2)N2CCCc3ccccc32)no1` (stereo not drawn) (10 µM), the morphology score in experiment [1] worked out at 0.018. The SARS-CoV-2 infection rate in experiment [2] was 92% (inactive).

On to `CC(C)OC(=O)[C@H](C)N[P@@](=O)(OC[C@H]1O[C@@H](n2ccc(=O)[nH]c2=O)[C@](C)(F)[C@@H]1O)Oc1ccccc1` (10 µM), for which the morphology score in experiment [1] came out at 0.087. Further, the SARS-CoV-2 infection rate in experiment [2] is 108% (inactive).

In experiment [1], `Cc1ccccc1-n1c(Cn2nc(-c3cccc(O)c3)c3c(N)ncnc32)nc2cccc(C)c2c1=O` (10 µM) had a morphology score of 0.0603. Besides, the SARS-CoV-2 infection rate in experiment [2] is 126% (inactive).

In turn, `O=C1O[C@H]([C@@H](O)CO)C([O-])=C1O.[Na+]` [sodium-ascorbate] (10 µM) gave a morphology score in experiment [1] of 0.159. In addition, the SARS-CoV-2 infection rate in experiment [2] is 95.5% (inactive).

Compound `CCOC(=O)CC(=O)N1CCSC1COc1ccccc1OC` (stereo not drawn) [moguisteine] (10 µM) returned a morphology score in experiment [1] of 0.165. The SARS-CoV-2 infection rate in experiment [2] is 99.5% (inactive).

Regarding `Fc1ccc(-c2cncc(CN3CCN(c4cccc5c4OCCO5)CC3)c2)cc1` [adoprazine] (10 µM), the morphology score in experiment [1] came to 0.131. Besides, the SARS-CoV-2 infection rate in experiment [2] was 101% (inactive).

As to `CCCCC(F)(F)[C@@]1(O)CC[C@H]2[C@@H](CC(=O)[C@@H]2CCCCCCC(=O)O)O1` [lubiprostone] (10 µM), the morphology score in experiment [1] was found to be 0.0116. Also, the SARS-CoV-2 infection rate in experiment [2] is 107% (inactive).

Consider `O=C(Nc1cccc(Nc2ncc(Br)c(NCCc3cnc[nH]3)n2)c1)N1CCCC1` (10 µM), for which the morphology score in experiment [1] was -0.00186. The SARS-CoV-2 infection rate in experiment [2] was 110% (inactive).

`O=C1[C@H]2CCCC[C@H]2C(=O)N1CCCCN1CCN(c2nsc3ccccc23)CC1` [perospirone] (10 µM) yielded a morphology score in experiment [1] of 0.0481. Moreover, in experiment [2], the SARS-CoV-2 infection rate is 115% (inactive).

Regarding `CCS(=O)(=O)Nc1ccc2c(c1)/C(=C(/Nc1ccc(CN3CCCCC3)cc1)c1ccccc1)C(=O)N2` [hesperadin] (10 µM), the morphology score in experiment [1] is -0.262. The SARS-CoV-2 infection rate in experiment [2] is 110% (inactive).

Turning to `CC[C@@]1([C@H]2O[C@H]([C@H]3O[C@@](O)(CO)[C@H](C)C[C@@H]3C)C[C@H]2C)CC[C@H]([C@@]2(C)CC[C@]3(C[C@H](O)[C@@H](C)[C@@H]([C@H](C)[C@H](OC)[C@@H](C)C(=O)O)O3)O2)O1` (10 µM), the morphology score in experiment [1] is 0.556. In experiment [2], the SARS-CoV-2 infection rate is 39% (active).

In experiment [1], `Oc1cc2c(c(Cl)c1O)CCNCC2c1ccccc1` (stereo not drawn) (10 µM) registered a morphology score of 0.16. In addition, in experiment [2], the SARS-CoV-2 infection rate is 97.5% (inactive).

As for `O=C(CC12CC3CC(CC(C3)C1)C2)Nc1cccc2nc(NCCNCCO)ccc12` (10 µM), the morphology score in experiment [1] is -0.132. For the same compound, the SARS-CoV-2 infection rate in experiment [2] is 116% (inactive).

On to `O=C(O)c1cccc(-c2noc(-c3ccccc3F)n2)c1` [ataluren] (10 µM), for which, in experiment [1], the morphology score is -0.00572. In experiment [2], the SARS-CoV-2 infection rate was 112% (inactive).

`CC(C)(C)c1cc(C=C(C#N)C#N)cc(C(C)(C)C)c1O` [tyrphostin-A9] (0.833333 µM) registered a morphology score in experiment [1] of 0.116. Further, the SARS-CoV-2 infection rate in experiment [2] is 80.5% (inactive).

As to `O=C(O)/C=C/c1ccc(O)c(O)c1` [caffeic-acid] (10 µM), in experiment [1], the morphology score was -0.0394. Moreover, the SARS-CoV-2 infection rate in experiment [2] was 110% (inactive).

Consider `C=C1/C(=C\C=C2/CCC[C@]3(C)[C@@H]([C@H](C)OCCC(C)(C)O)CC[C@@H]23)C[C@@H](O)C[C@@H]1O` [maxacalcitol] (10 µM), for which the morphology score in experiment [1] was -0.0664. The SARS-CoV-2 infection rate in experiment [2] was 122% (inactive).

`CNC(=O)c1ccc2c(c1)CCO[C@H]2CCN1CCN(c2ccc(C(N)=O)cc2)CC1` (10 µM) returned a morphology score in experiment [1] of 0.0173. Further, the SARS-CoV-2 infection rate in experiment [2] is 106% (inactive).

As for `CC(=O)[C@H]1CC[C@H]2[C@@H]3CC[C@H]4C[C@H](O)CC[C@]4(C)[C@H]3C(=O)C[C@]12C` [alfaxalone] (10 µM), the morphology score in experiment [1] was -0.0143. The SARS-CoV-2 infection rate in experiment [2] was 112% (inactive).

`CCOC(=O)[C@H](CCc1ccccc1)N[C@H]1CS[C@H](c2cccs2)CN(CC(=O)O)C1=O` [temocapril] (10 µM) yielded a morphology score in experiment [1] of 0.0304. In experiment [2], the SARS-CoV-2 infection rate was 114% (inactive).

In experiment [1], `NC(=O)NCCN1CCN(c2cccc(C(F)(F)F)c2)CC1` [fluprazine] (10 µM) gave a morphology score of 0.0715. Moreover, in experiment [2], the SARS-CoV-2 infection rate is 106% (inactive).

Turning to `CCC(=O)OCC(=O)[C@@]1(OC(=O)CC)[C@@H](C)C[C@H]2[C@@H]3CCC4=CC(=O)C=C[C@]4(C)[C@@]3(Cl)[C@@H](O)C[C@@]21C` [beclomethasone-dipropionate] (10 µM), the morphology score in experiment [1] worked out at 0.126. In addition, the SARS-CoV-2 infection rate in experiment [2] is 105% (inactive).

As to `C=CCNc1ncnc2ccc(Br)cc12` (10 µM), the morphology score in experiment [1] was found to be 0.19. Besides, in experiment [2], the SARS-CoV-2 infection rate was 101% (inactive).

With `COc1ccc(S(=O)(=O)N2CCC[C@H]2C(=O)Nc2cc(C)cc(C)c2)cc1` (10 µM), in experiment [1], the morphology score was -0.0886. For the same compound, in experiment [2], the SARS-CoV-2 infection rate is 113% (inactive).
